NPR1 antag = blocks ANP-stimulated signaling of human Npr1 receptor | P16066 | AID 1347048 | Potency, µM (titrated, usually from 46.3 µM), inactives show at the highest dose activity change, negative = inhibition, actives largely listed as inhibitors | HEK293 hNpr1 GloSensor cGMP, ANP-stimulated luminescence | 76,000 compounds, 1.6% hits; calls by dose curve; note: nearly all actives have a fitted effect of over 60% in size
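HEK293 cells stably expressing human Npr1 and cGMP GloSensor pGS-40F, loaded 2 h with 2% GloSensor reagent, given compound 30 min at room temperature. Luminescence read before and 20 min after 0.1 nM hNppA.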
Luciferase inh = Photinus pyralis luciferase inhibition | Potency, µM (titrated, usually from 115 µM), most hits filed as inhibitors | 76,000 compounds, 2.5% hits | purified P. pyralis luciferase, luminescence, biochemical | P08659; note: nearly all actives have a fitted effect of over 65% in size
Target sequence (P08659 whole entry, looked up): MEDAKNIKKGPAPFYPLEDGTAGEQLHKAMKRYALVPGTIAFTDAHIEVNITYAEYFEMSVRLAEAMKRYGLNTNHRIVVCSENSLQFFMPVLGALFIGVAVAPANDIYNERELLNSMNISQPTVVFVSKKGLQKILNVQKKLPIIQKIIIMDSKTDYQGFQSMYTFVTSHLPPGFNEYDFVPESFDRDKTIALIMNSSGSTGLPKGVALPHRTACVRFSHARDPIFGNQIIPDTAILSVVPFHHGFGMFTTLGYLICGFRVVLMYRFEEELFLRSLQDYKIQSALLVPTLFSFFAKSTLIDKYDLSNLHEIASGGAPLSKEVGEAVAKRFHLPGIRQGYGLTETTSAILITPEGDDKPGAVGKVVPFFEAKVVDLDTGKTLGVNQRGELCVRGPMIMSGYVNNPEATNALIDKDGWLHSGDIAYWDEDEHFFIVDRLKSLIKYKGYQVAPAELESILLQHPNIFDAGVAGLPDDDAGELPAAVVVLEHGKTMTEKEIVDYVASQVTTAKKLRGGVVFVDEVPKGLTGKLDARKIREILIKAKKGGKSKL
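Biochemical qHTS: compound (6-point titration) added to 10uM D-luciferin plus 10uM ATP in Tris acetate pH 7.5 buffer with Mg, Tween-20 and BSA, then purified enzyme at 10nM; light output imaged.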
3T3 cytotox = NIH 3T3 cell cytotoxicity. NIH 3T3 viability, CellTiter-Glo ATP luminescence, 48-72 h. Potency, µM (series often up to 96.7 µM), inactives show top-dose activity change, negative = cytotoxicity, most hits filed as inhibitors. 94,000 compounds, 4.3% hits; note: nearly all actives have a fitted effect of over 55% in size
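Viability of NIH 3T3 cells after 48 or 72 hr compound treatment at 37 °C was assessed by CellTiter-Glo, with luminescence imaged following a 10 min room-temperature step.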
GPT2 inh = inhibitors of human GPT2 alanine aminotransferase; Q8TD30; Recombinant GPT2, coupled pyruvate oxidase/HRP Amplex Red fluorescence; Potency, µM (titrated, usually from 57.7 µM), for inactives: at the highest dose activity change, negative = inhibition, hits mostly inhibitors; 100,000 compounds, 0.25% hits; AID 1671188; note: nearly all actives have a fitted effect of over 60% in size
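Inhibition is scored from Amplex Red fluorescence generated when pyruvate oxidase and HRP act on pyruvate released by GPT2. Reactions contain 10ng/uL enzyme, 250uM a-KG and 2mM L-alanine and run 30 min at room temperature.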
HEK293 tox = cytotoxic compounds in HEK 293 cells; HEK 293 viability, ATP luminescence (CellTiter-Glo), 48-72 h; Potency, µM (highest dose often 115 µM), without a hit: at the top dose activity change, negative = cytotoxicity, actives largely listed as inhibitors; 94,000 compounds, 6.6% hits; AID 1345083; note: nearly all actives have a fitted effect of over 60% in size
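HEK 293 seeded at 250 cells/well receive compound via pintool. After 48 or 72 hr at 37 degree Celsius, 5% CO2 and 95% humidity, CellTiter-Glo is dispensed and luminescence read following 10 min at room temperature.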
An asterisk follows results filed as active; i = inactive; ? = inconclusive; / = not tested or not shown; ! = not active in a repeat; [ ] = remark or other dose. Only some compounds are listed: those with a hit (about 10% of all), similar ones and a draw of the others. Unless noted, calls come from the whole dose curve; as a rule, active = well fitted curve in the direction sought with a large enough effect; inconclusive = small, poorly fitted or top-dose-only effect, or another doubt; inactive = no such curve, though single readings can be large; an effect the other way counts as inactive or inconclusive. % is set by controls: 0 for no effect and ±100 for the full control effect; potency is the fitted concentration of half-maximal effect.

SMILES	NPR1 antag	Luciferase inh	3T3 cytotox	GPT2 inh	HEK293 tox
C[S+](=O)([O-])N1CCCN(c2ccnc3ccnn23)CC1	/	/	-26%[138 µM]	i	-21%[172 µM]
O=C(c1cn2cc(-c3ccccc3)sc2n1)N1CCCCC1	/	/	-33%[138 µM]	?	?
COc1ccccc1C(=O)N1CCC(C(=O)N2CCC(N3CCOCC3=O)CC2)CC1	/	/	-8%	0%	i
CC(=O)N[C@H]1C[C@@H](Cc2cc(C(C)(C)C)on2)C1(C)C	3%[70.6 µM]	i	?	-2%[88.5 µM]	1%[230 µM]
Cc1ccnc(NCCNC(=O)C2CCC(=O)N(CC3CCCCC3)C2)c1 (stereo not given)	2%	i	?	1%[11.5 µM]	-15%
COc1ccc(OCC(=O)N2CCC3(CC2)N=C(c2ccc(C)cc2)NO3)cc1	-2%	i	-20%	i	?
O=C(C1CC1)N1CCC(c2noc(-c3cccnc3)n2)C1 (stereo not given)	-2%	i	i	i	0%
COc1cccc(CN2CCNc3cc(-c4ccccc4)ncc3C2)c1	-1%[70.6 µM]	40µM*	?	-12%[88.5 µM]	?
Cc1ccc(-c2cc(C(=O)N3CCN(Cc4ccccc4)CC3)c3cnn(C)c3n2)cc1	/	/	?	i	?
c1ccc(Oc2cc3c(cn2)NCCN(Cc2ccc4[nH]ccc4c2)C3)cc1	?	i	?	-2%[88.5 µM]	89µM*
Cc1cccc(NC(=O)c2ccc(CN3C(=O)NC4(CCOCC4)C3=O)cc2)c1	-25%	?	-4%	i	?
CC(C)c1ccccc1NC(=O)Cn1ccn2nc3c(c2c1=O)CCCCC3	-3%	i	?	4%	40µM*
COc1cccc(-c2cccc(CN3CCCC3C(=O)N(C)C)c2)c1 (stereo not given)	/	/	?	i	?
Cc1ccccc1-c1nccc2c(=O)cc(N3CCOCC3)oc12	4%[70.6 µM]	i	35µM*	3%[88.5 µM]	?
Cc1ccc(-c2ccc3nnc(CNC(=O)c4cc(Cl)ccc4F)n3n2)cc1	3%	i	?	i	?
O=C(Nc1cccc(-c2nnc3n2CCCC3)c1)c1ccsc1	-7%	i	?	i	-15%
COc1ccc(-c2cc(C(=O)NC3CC3)c3c(C)nn(-c4ccccc4)c3n2)cc1	/	/	22µM*	i	?
O=C(CN1C(=O)NC2(CCOCC2)C1=O)Nc1ccc(F)cc1	22%	i	3%	i	-1%
Cn1ncc2c(C(=O)NCc3ccc(C(F)(F)F)cc3)cc(-c3ccccc3C(F)(F)F)nc21	/	/	?	/	18µM*
O=C(C1CCN([S+](=O)([O-])c2ccccc2)C1)N1CCC(c2nc3ncccc3[nH]2)CC1 (stereo not given)	/	/	-16%	i	-12%
CCCc1nnc(C[C@@H]2C[C@@H](C(C)C)[C@H](CNc3cccnc3)C=C2C)o1	-9%[70.6 µM]	i	25µM*	10µM*	89µM*
COc1ccc(-c2nc(C3CC(=O)N(Cc4ccccc4OC)C3)no2)c(C)c1 (stereo not given)	-2%	i	?	?	?
Cc1nc(-c2ccc(Cl)cc2)n(CC(=O)Nc2cccc(C(F)(F)F)c2)c(=O)c1CCO	-1%	i	?	i	40µM*
COC1=C(OC)C(=O)c2ccccc2C1=O	/	/	/	2.8µM*	/
COc1ccc(NC(=O)NC[C@H]2O[C@H](Cc3cc(-c4cccc(O)c4)on3)CC[C@@H]2O)cc1	11µM*	?	-17%	i	-16%
SMILES	NPR1 antag	Luciferase inh	3T3 cytotox	GPT2 inh	HEK293 tox
COc1ccc(OC)c(C(O)Cn2ccn3nc(-c4ccc(C(C)C)cc4)cc3c2=O)c1 (stereo not given)	?	?	-9%	i	32µM*
COc1ccc(CN2C[C@@H]3C[C@@H](C(N)=O)N(C(=O)C4CCCC4)c4cccc(c43)C2=O)cc1	/	/	?	-11%[27.3 µM]	-15%[57.5 µM]
CC(=O)Nc1cccc(-c2ccc3ncn(-c4ccc(F)cc4F)c(=O)c3n2)c1	-2%[70.6 µM]	i	?	-3%[88.5 µM]	89µM*
COc1ccc(Nc2ccnc(N3CCC(NC(=O)c4ccccn4)CC3)n2)cc1	/	/	40µM*	-14%	?
CCOCC1(C)COc2ccc(C(=O)Nc3cccc(Cl)c3)cc2N1 (stereo not given)	?	20µM*	40µM*	-35%[88.5 µM]	63µM*
CC1=C[C@@H](CNCc2cccnc2)[C@H](C(C)C)C[C@H]1Cc1nnc(-c2ccc([N+](=O)[O-])cc2)o1	?	i	32µM*	i	11µM*
O=C(c1ccc(F)cc1)N1CCC2(C1)C(=O)N(CCc1ccccc1)c1ccccc12 (stereo not given)	0%	i	?	-15%	40µM*!
OC[C@@H]1CN(C2CCCCC2)C[C@H]1c1nc(-c2ccncc2)no1	5%	?	-18%	1%	-27%
COc1ccc(Nc2ccnc(N3CCC(NC(C)=O)CC3)n2)cc1	/	/	-20%	-1%	-9%
CC(=O)N1CCCN(c2ncnc3c2CN(C2CCCC2)C(=O)CN3C)CC1	/	/	i	i	2%
COc1ccc(Cl)cc1C(=O)N1CCCN(c2cc(-c3ccc(Br)cc3)[nH]n2)CC1	?	i	32µM*	?	35µM*
O=C(NCC1CN(CC2CC2)CC12CN(c1ccccc1)C2)c1ccccc1 (stereo not given)	-16%[70.6 µM]	i	89µM*	i	?
CC1(C)C(=O)N(CC2CCOCC2)[C@H]2CN(Cc3cccs3)C[C@@H]2[S+]1(=O)[O-]	-3%[70.6 µM]	i	79µM*	-1%[88.5 µM]	0%[172 µM]
COc1ccc(-c2cnc3n[nH]c(-c4sccc4C)c3n2)cc1	-9%[70.6 µM]	i	?	5%[88.5 µM]	?
COC(=O)c1c(S(=O)(=O)N2CCCCCCC2)sc2c1CCN(C(=O)C1CC=CCC1)C2 (stereo not given)	-12%	i	?	-6%	45µM*
Cc1ccccc1C(=O)N1CCC(C(=O)N2CCC(c3nc4ncccc4[nH]3)CC2)CC1	/	/	-2%	i	i
Cc1ccc(C2Cn3nnc(C(=O)N4CCC(C(=O)NCC(C)c5ccccc5)CC4)c3CO2)cc1 (stereo not given)	-1%	32µM*	i	i	-1%
O=C(c1ccc2c(c1)OCO2)N1CCN(c2ccnc3ccnn23)CC1	/	/	?	i	?
CC1CCC2(CC1)NC(=O)N(CC(=O)Nc1cccc(C(F)(F)F)c1)C2=O (stereo not given)	-10%	i	?	i	25µM*
COC(=O)NC1CCN(c2nccc(Nc3ccc(OC)cc3)n2)CC1	/	/	-33%	i	?
CC1=C[C@@H](CNC(=O)c2cnccn2)[C@H](C(C)C)C[C@H]1Cc1nnc(-c2ccccc2F)o1	-22%	i	?	-25%	35µM*
CN(C)c1ccc(-c2cc(-c3ccc(=O)[nH]c3)c3cncn3c2)cc1	-14%[70.6 µM]	?	?	i	-17%[172 µM]

Bioassay records deposited in PubChem by National Center for Advancing Translational Sciences (NCATS).
